For 40 molecules, Potency and activity change, negative = cytotoxicity results are on record in PubChem BioAssay (Tox21).

Structures are written as SMILES. “And” between values parts separate entries of the source, which are not always exact repeats. Equal entries are not always repeated. Results filed as inconclusive are left out. A call without a number means that no potency is given here. The source made the active and inactive calls. Calls follow the shape of the dose curve; as a rule, active = well fitted cell-killing curve with a large enough effect in the repeat runs; inconclusive = weak or mixed curves, or effect the other way; inactive = flat fitted curve, though single readings scatter.
Potency is read from the fitted curve at half-maximal effect.

The nature of the experiment: Nuclear factor erythroid 2-related factor 2/antioxidant responsive element (Nrf2/ARE) small molecule agonists: qHTS cell viability counter screen in human keratinocytes (AID 1919968). Also: nearly all actives have a fitted effect of over 55% in size. The settings on record: KeratinoSens HaCaT ARE cells viability, CellTiter-Fluor, 24 h; series mostly up to 92.4 µM. An excerpt: U.S. Tox21 Program National Center for Advancing Translational Sciences [NCATS] Division of Preclinical Innovation [DPI] U.S. Environmental Protection Agency [EPA] National Institutes of Environmental Health Sciences [NIEHS] National Toxicology Program [NTP] U.S. Food and Drug Administration [FDA] Tox21 Assay Overview: Oxidative stress has been implicated in the pathogenesis of a variety of diseases ranging from cancer to neurodegeneration. The antioxidant response element (ARE) signaling pathway plays an important role in the amelioration of oxidative stress. The KeratinoSens (Givaudan, Switzerland) is an in vitro test method which quantifies luciferase induction as a measure of activation of Keap1-Nrf2-antioxidationt/electrophile response element (ARE) dependant pathway in HaCaT human keratinocytes stably transfected with a selectable plasmid. The KeratinoSens assay is a cell-based assay with a reporter cell line to detect potential skin sensitizers by their ability to induce the Nrf2/ARE-response. The activation of the report gene under culture conditions can be detected by ONE-Glo Luciferase Assay System (Promega, Madison, WI). This cell line has been used to screen the Tox21 10K compound library to identify agonists that induce oxidative stress. The cytotoxicity of the Tox21 compound library against the KS-ARE cell line was tested in parallel by measuring the cell viability using CellTiter- Fluor assay system (Promega, Madison, WI) in the same wells.
Tox21 Assay Protocol Summary: HaCaT derived cell line KeratinoSens were dispensed at 1,500 cells/5uL/well in 1536-well white wall/solid bottom plates using a Multidrop Combi (ThermoFisher Scientific, Waltham, MA) dispenser. After the assay plates were incubated at 37 C/5% CO2 for 5 h, 23 nL of compounds dissolved in DMSO, positive controls or DMSO only was transferred to the assay plate by a pintool workstation (Kalypsys, San Diego, CA). The plates were incubated at 37 C/5% CO2 for 23 h, followed by addition of 1uL/well of CellTiter-Fluor reagent into the assay plates using a Flying Reagent Dispenser (Aurora Discovery, San Diego, CA) for cell viability readout that measures cytotoxicity. After 1 h incubation at 37 C/5% CO2 the fluorescence intensity was measured using a ViewLux (PerkinElmer, Shelton, CT) plate reader.
`CC(C)COC(=O)c1ccc(N)cc1`: the Potency result was “inactive”. Same read-out and setting: the result for `OC1OC[C@@H](O)[C@H](O)[C@H]1O` (stereo not given in full) reads “inactive”; that for `CC(C)(CCC(=O)O)C(=O)O`, “inactive”. `CC(C)C(=O)c1ccccc1`: the Potency result was “inactive”.

With `O=C(O)CN(CCCN(CC(=O)O)CC(=O)O)CC(=O)O`, the activity change, negative = cytotoxicity was -0.241% [at 19 µM] (inactive). `CCCOC(C)=O`: the Potency result is “inactive”. `CCCCOC(=O)C(=O)OCCCC`: the Potency entry was “inactive”. In the case of `CC(=O)OC/C=C(\C)CC/C=C(\C)CCC=C(C)C`, the Potency entry is “inactive”. Still for that read-out and setting: in the case of `Nc1cc(=O)[nH]c(N)n1` it was “inactive”. As for `C1COCCO1`, the Potency result was “inactive”.

On to `CN1CCc2cccc3c2[C@H]1Cc1ccc(O)c(O)c1-3`, for which the Potency was 30.9 µM (active) and 22.8 µM (active). For `C=C1[C@H]2CC[C@@H]3[C@H]2C(C)(C)CCC[C@]13C`, the Potency entry is “inactive”. The same measure, in the same setting: the result for `C=C[Si](OC(=C)C)(OC(=C)C)OC(=C)C` reads “inactive”; that for `COc1cc(C)c(Cc2cnc(N)nc2N)cc1OC`, “inactive”.

For `CC(C)(C)C(=O)C(Oc1ccc(Cl)cc1)n1ccnc1` (stereo not given), the Potency entry is “inactive”. On to `CN1CCCC1=O`, for which the Potency result was “inactive”. Same read-out and setting: in the case of `COc1ccc(COC(C)=O)cc1` it was “inactive”; in that of `COc1cc(OC)nc(O[C@H](C(=O)O)C(OC)(c2ccccc2)c2ccccc2)n1`, “inactive”; in that of `CCO[Si](C)(OCC)OCC`, “inactive”. Regarding `COS(=O)(=O)O`, the Potency result was “inactive”. As to `NS(=O)(=O)c1ccc(NC(=O)CCC(=O)O)cc1`, the Potency entry was “inactive”.

Take `CCOC(OCC)C(=O)c1ccccc1`: the Potency entry was “inactive”. The same measure, in the same setting: the result for `CCCC[O][Al]([O]CCCC)[O]CCCC` reads “inactive”; that for `C[C@@H]1CCN(C(=O)[C@H](CCCN=C(N)N)NS(=O)(=O)c2cccc3c2NC[C@H](C)C3)[C@@H](C(=O)O)C1`, “inactive”.

Take `CC(COCCO)OCCO` (stereo not given): the Potency result was “inactive”. The same measure, in the same setting: in the case of `CC(C)CCCCCOC(=O)CS` it was “inactive”. For the molecule `CCCCCCCCCCCCOCC1CO1` (stereo not given), the Potency result was “inactive”. Same read-out and setting: the result for `C/C=C/C(=O)C1=C(C)C=CCC1(C)C` reads “inactive”; that for `CC(C)CC(C)(N)C#N` (stereo not given), “inactive”. As for `C[CH2][Ge]([Cl])([CH2]C)[CH2]C`, the Potency entry is “inactive”. The same measure, in the same setting: the result for `CCOC(=O)c1cccc(N)c1` reads “inactive”; that for `CC(c1cc2ccccc2s1)N(O)C(N)=O` (stereo not given), “inactive”; that for `CCCCCCCC(=O)N(C)C`, “inactive”.

As for `Cc1ccc(C(=O)Nc2ccc(S(=O)(=O)O)c3cc(S(=O)(=O)O)cc(S(=O)(=O)O)c23)cc1NC(=O)c1cccc(NC(=O)Nc2cccc(C(=O)Nc3cc(C(=O)Nc4ccc(S(=O)(=O)O)c5cc(S(=O)(=O)O)cc(S(=O)(=O)O)c45)ccc3C)c2)c1`, the Potency entry is “inactive”. Same read-out and setting: the result for `Cc1cc(O)cc2c1O[C@](C)(CCC[C@H](C)CCC[C@H](C)CCCC(C)C)CC2` reads “inactive”; that for `CC(C)OC(=O)C(O)(CC(=O)O)CC(=O)O`, “inactive”; that for `C/C=C/C(=O)O`, “inactive”. The same measure, in the same setting: in the case of `N#CC1(c2ccc(F)cc2)CCC(=O)CC1` it was “inactive”; in that of `C=C(C)C(=O)OCCC(F)(F)C(F)(F)C(F)(F)C(F)(F)C(F)(F)C(F)(F)F`, “inactive”; in that of `CC(C)COC(=O)c1ccccc1O`, “inactive”.
